Source: PubChem BioAssay (EPA / NIEHS)
Inconclusive results are not listed. The source made the active and inactive calls. Rule for the calls, unless noted: active = hit-call score of the fitted dose curve at least 0.9, where 1 is the maximum; inconclusive = response in the unintended direction; inactive = score below 0.9.

How the values were obtained:
PGR (gene 5241) [1] = biological target: PGR (gene 5241) (UniProt P06401); experiment: TOX21_PR_BLA_Followup_Agonist_ratio: Tox21 HEK293 Progesterone Receptor (PR) Agonism Beta-lactamase Follow-Up Assay, Ratio (AID 2283933)
Procedure, shortened: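 Read-out: ratio of cleaved (ch2) to uncleaved (ch1) beta-lactamase substrate fluorescence, gain-of-signal relative to DMSO baseline. Cells: PR-UAS-bla HEK293T, 2% charcoal-stripped FBS; compound exposure 16 hr, 37C; substrate 2 hr, RT.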

PGR (gene 5241) [2] = biological target: PGR (gene 5241) (UniProt P06401); experiment: TOX21_PR_BLA_Followup_Antagonist_ratio: Tox21 HEK293 Progesterone Receptor (PR) Antagonism Beta-lactamase Follow-Up Assay, Ratio (AID 2283934)
Procedure, shortened: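 Read-out: blue/green beta-lactamase FRET ratio (cleaved ch2 over uncleaved ch1), fitted relative to DMSO baseline. Cells: PR-UAS-bla HEK293T, GAL4-UAS reporter, stimulated with 1 nM R5020 final; 16 hr compound exposure, 37C.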

[3] = TOX21_PR_BLA_Followup_Agonist_viability: Viability Assessment in the Tox21 HEK293 Progesterone Receptor (PR) Agonism Beta-lactamase Follow-Up Assay (AID 2283935);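 note: signal loss means lower viability so actives are cytotoxic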
Procedure, shortened: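 Luminescent ATP quantitation (CellTiter-Glo, 30 min, room temperature) in the same wells as the beta-lactamase read, on PR-UAS-bla HEK293T cells exposed to compound for 16 hr at 37C in 2% charcoal-stripped serum.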

[4] = TOX21_PR_BLA_Followup_Antagonist_viability: Viability Assessment in the Tox21 HEK293 Progesterone Receptor (PR) Antagonism Beta-lactamase Follow-Up Assay (AID 2283936);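 note: cells exposed to compound with R5020 agonist for 16 h; hits lower the luminescence signal meaning cytotoxicity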
Procedure, shortened: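 PR-UAS-bla HEK293T cells in medium with 2% charcoal-stripped FBS were treated with compounds plus R5020 for 16 hr at 37C. After the beta-lactamase read, CellTiter-Glo was added to the same wells and luminescence read after 30 min at room temperature.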

PGR (gene 5241) [5] = biological target: PGR (gene 5241) (UniProt P06401); experiment: TOX21_PR_LUC_Followup_Agonist: Tox21 HEK293 Progesterone Receptor (PR) Agonism Luciferase Follow-Up Assay (AID 2283937; active = hit-call score of the fitted dose curve at least 0.9, where 1 is the maximum; inactive = score below 0.9)
Procedure, shortened: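 Luminescence read-out (ONE-Glo, 30 min at room temperature) of PR-driven luciferase in HEK293-PR-A-luc cells after 16 h compound exposure at 37C; gain of signal fitted relative to DMSO baseline.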

[6] = CEETOX_H295R_CORTIC_noMTC: CeeTox H295R High-throughput Steroidogenesis Assay for Corticosterone (CORTIC), maximum tolerated concentration (MTC) filtered results only (AID 2283917; active = hit-call score of the fitted dose curve at least 0.9, where 1 is the maximum; inactive = score below 0.9); settings: actives raise or lower the signal
Procedure, shortened: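 Forskolin-stimulated (10 uM, 48 h) H295R cells are dosed 48 h with chemical in DMSO (0.1% final); corticosterone change is quantified by HPLC-MS/MS and fitted bidirectionally against DMSO, unfiltered for MTT-derived MTC.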

[7] = CEETOX_H295R_DOC_noMTC: CeeTox H295R High-throughput Steroidogenesis Assay for DOC, maximum tolerated concentration (MTC) filtered results only (AID 2283918; active = hit-call score of the fitted dose curve at least 0.9, where 1 is the maximum; inactive = score below 0.9); settings: actives raise or lower the signal
Procedure, shortened: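 H295R cells prestimulated 48 h with 10 uM forskolin, then exposed 48 h to test chemical (0.1% DMSO final). Medium 11-deoxycorticosterone extracted with MTBE, quantified by HPLC-MS/MS; bidirectional fit versus DMSO, concentrations not MTC-filtered.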

[8] = CEETOX_H295R_PROG_noMTC: CeeTox H295R High-throughput Steroidogenesis Assay for Progesterone (PROG), maximum tolerated concentration (MTC) filtered results only (AID 2283920; active = hit-call score of the fitted dose curve at least 0.9, where 1 is the maximum; inactive = score below 0.9); settings: actives raise or lower the signal
Procedure, shortened: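 Progesterone synthesis in the human adrenal line H295R is measured by HPLC-MS/MS after 48 h chemical exposure following 48 h forskolin (10 uM) stimulation. Activity in either direction is fitted relative to DMSO.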

[9] = CEETOX_H295R_ESTRADIOL_noMTC: CeeTox H295R High-throughput Steroidogenesis Assay for Estradiol, maximum tolerated concentration (MTC) filtered results only (AID 2283919; active = hit-call score of the fitted dose curve at least 0.9, where 1 is the maximum; inactive = score below 0.9); settings: actives raise or lower the signal
Procedure, shortened: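 Readout: dansyl-derivatized estradiol quantified by LC-MS/MS in medium from H295R cells dosed 48 h (0.1% DMSO) following 48 h forskolin (10 uM) prestimulation. Gain or loss of signal fitted against DMSO; no MTC filtering applied.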

[10] = CEETOX_H295R_ESTRONE_noMTC: CeeTox H295R High-throughput Steroidogenesis Assay for Estrone, maximum tolerated concentration (MTC) filtered results only (AID 2283921; active = hit-call score of the fitted dose curve at least 0.9, where 1 is the maximum; inactive = score below 0.9); settings: actives raise or lower the signal
Experimental: CEETOX_H295R is a cell-based, multiplexed-readout assay that uses H295R, a human adrenal gland cell line, with measurements taken at 48 hours after chemical dosing in a 96-well plate.CEETOX_H295R_ESTRONE_noMTC is one of 12 assay component(s) measured or calculated from the CEETOX_H295R assay (11 hormones and 1 viability assay). It is designed to make measurements of hormone induction, a form of inducible reporter, as detected with absorbance signals by HPLC-MS-MS technology. The concentrations for these components have not been pre-filtered for the maximum tolerated concentration (MTC) based on the MTT assay (_noMTC).Data from the assay component CEETOX_H295R_ESTRONE_noMTC was analyzed into 1 assay endpoint. This assay endpoint, CEETOX_H295R_ESTRONE_noMTC, was analyzed with bidirectional fitting relative to DMSO as the negative control and baseline of activity. […]
Cell culture and media preparation procedures were conducted in accordance with OECD Test No. 456 guidelines, with minor modifications. […] For steroid quantification, media samples were shipped to OpAns, LLC (Durham, NC) on dry ice, and samples were thawed to room temperature prior to liquid-liquid extraction. […] Steroid hormones were separated by HPLC, eluted using a reverse phase C18 gradient with electrospray positive ionization, followed by quantification by tandem mass spectrometry (MS/MS). […]

Chain of PGR (gene 5241) (P06401 whole entry, looked up, the tested form may be a part): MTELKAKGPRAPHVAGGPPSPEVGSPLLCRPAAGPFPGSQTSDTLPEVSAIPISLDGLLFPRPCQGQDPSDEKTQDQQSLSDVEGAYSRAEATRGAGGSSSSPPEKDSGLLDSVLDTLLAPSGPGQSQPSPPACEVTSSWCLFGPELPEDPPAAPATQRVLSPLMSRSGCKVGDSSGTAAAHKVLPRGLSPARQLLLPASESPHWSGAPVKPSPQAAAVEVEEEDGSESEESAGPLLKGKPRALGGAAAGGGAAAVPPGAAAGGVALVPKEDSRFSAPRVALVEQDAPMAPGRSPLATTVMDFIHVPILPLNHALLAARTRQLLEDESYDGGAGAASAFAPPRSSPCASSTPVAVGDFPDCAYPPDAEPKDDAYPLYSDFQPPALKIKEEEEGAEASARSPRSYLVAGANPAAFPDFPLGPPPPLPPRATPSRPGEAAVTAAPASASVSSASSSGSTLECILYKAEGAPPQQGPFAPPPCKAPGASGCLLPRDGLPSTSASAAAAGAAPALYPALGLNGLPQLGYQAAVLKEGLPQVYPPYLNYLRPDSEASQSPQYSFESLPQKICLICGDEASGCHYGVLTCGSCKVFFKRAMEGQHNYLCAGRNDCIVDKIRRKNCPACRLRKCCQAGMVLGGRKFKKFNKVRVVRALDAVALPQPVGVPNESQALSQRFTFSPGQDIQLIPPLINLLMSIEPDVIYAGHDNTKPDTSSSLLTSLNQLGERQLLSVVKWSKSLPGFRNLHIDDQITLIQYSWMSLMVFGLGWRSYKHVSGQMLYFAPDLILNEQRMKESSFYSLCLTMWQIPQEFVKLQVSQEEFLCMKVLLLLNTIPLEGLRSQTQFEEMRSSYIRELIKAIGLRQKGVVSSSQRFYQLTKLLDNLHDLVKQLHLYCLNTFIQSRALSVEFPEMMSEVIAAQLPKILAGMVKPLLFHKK

O=C(Nc1ccc2c(c1)Cc1ccccc1-2)C(F)(F)F
outcome (PGR (gene 5241) [1]): inactive
AC50 (PGR (gene 5241) [2]): 19.6 µM (active)
outcome [3]: inactive
outcome [4]: inactive
outcome (PGR (gene 5241) [5]): inactive

O=c1c(O)c(-c2ccc(O)cc2)oc2cc(O)cc(O)c12
AC50 (PGR (gene 5241) [2]): 43.7 µM (active)
outcome [3]: inactive

CCCOC(=O)c1c(Cl)c(Cl)c(Cl)c(Cl)c1C(=O)OCCC
AC50 (PGR (gene 5241) [2]): 9.87 µM (active)
outcome [3]: inactive
outcome [4]: inactive

CC=Cc1ccc(OC)c(OC)c1
AC50 [6]: 39.5 µM (active)
outcome [7]: inactive

COc1ccc(OC)c(N=Nc2c(O)ccc3ccccc23)c1
outcome [6]: inactive
outcome [7]: inactive
outcome [8]: inactive

N#Cc1ccc(CC(=O)c2cccc(C(F)(F)F)c2)cc1
AC50 (PGR (gene 5241) [2]): 46.1 µM (active)
outcome [3]: inactive
outcome [4]: inactive

C=C1CC[C@H](O)C/C1=C/C=C1\CCC[C@]2(C)[C@@H]([C@H](C)/C=C/[C@H](C)C(C)C)CC[C@@H]12
outcome (PGR (gene 5241) [2]): inactive
outcome [4]: inactive

CCOC(=O)C(C#N)=C(c1ccccc1)c1ccccc1
AC50 (PGR (gene 5241) [2]): 15.2 µM (active)
outcome [3]: inactive
outcome [4]: inactive

O=C(Nc1ccc2c(O)c(N=Nc3ccc(N=Nc4ccc(S(=O)(=O)O)cc4)cc3)c(S(=O)(=O)O)cc2c1)c1ccccc1
outcome [9]: inactive
outcome [8]: inactive
outcome [10]: inactive

C=C[Si]1(C)O[Si](C)(C=C)O[Si](C)(C=C)O[Si](C)(C=C)O1 (stereo unspecified)
outcome [7]: inactive
outcome [8]: inactive

Clc1ccc(C(c2ccccc2Cl)C(Cl)Cl)cc1 (stereo unspecified)
AC50 (PGR (gene 5241) [2]): 11 µM (active)
outcome [3]: inactive
outcome [4]: inactive
